# From PubChem BioAssay
# Only some compounds are listed: those with a hit (about 3.4% of all), similar ones and a draw of the others.
# GAA850 FXN act: activators of GAA850 frataxin (FXN) promoter; activation, % at 6 µM; AID 540364; HEK293 lucGAA850 FXN promoter luciferase reporter, 24 h; percent of 10 µM SAHA response; 360,000 compounds, 0.56% hits;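 active means activation above the average of all compounds screened plus 3 SD, cutoff fixed separately per campaign, cut at about 7.5% in these data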;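 further: 0% = DMSO wells and 100% = 10 µM SAHA wells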
# NR2F2 inh: blocks human COUP-TFII nuclear receptor; AID 686940; inhibition, % at 8.6 µM; P24468; 370,000 compounds, 0.7% hits; HEK293T NGFI-A luciferase reporter, luminescence;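 active means inhibition above a per-plate cutoff, mean inhibition of test wells between control levels plus 3 SD, cut at about 38% in these data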;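 further: cells cotransfected with COUP-TFII expression vector driving the NGFI-A reporter; 0% = median of COUP-TF2 test wells and 100% = reporter-only cells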
# Target sequence (P24468 whole entry, looked up): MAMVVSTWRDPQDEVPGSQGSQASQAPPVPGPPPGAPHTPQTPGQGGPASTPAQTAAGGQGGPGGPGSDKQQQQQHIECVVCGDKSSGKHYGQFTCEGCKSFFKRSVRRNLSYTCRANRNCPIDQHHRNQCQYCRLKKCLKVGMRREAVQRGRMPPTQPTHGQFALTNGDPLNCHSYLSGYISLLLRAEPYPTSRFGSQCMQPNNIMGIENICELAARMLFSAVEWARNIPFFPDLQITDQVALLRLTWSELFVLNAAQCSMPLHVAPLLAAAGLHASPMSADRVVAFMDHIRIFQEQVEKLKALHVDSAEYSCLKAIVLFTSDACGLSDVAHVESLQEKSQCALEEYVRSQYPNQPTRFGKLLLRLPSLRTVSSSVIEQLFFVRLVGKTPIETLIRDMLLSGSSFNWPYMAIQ
# GalR3 antag: blocks the human galanin receptor 3 | O60755 | HEK293 GalR3-CNG cAMP membrane potential fluorescence; galR3 body fused to GalR1 C-terminus | inhibition, % at 3 µM | 360,000 compounds, 0.44% hits | AID 651719;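 active means inhibition above the screen-wide average plus 3 SD, cut at about 13% in these data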;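 further: forskolin and galanin both at EC90 stimulate the cells; cAMP rise reported by CNG channel membrane potential dye signal; 0% = forskolin plus galanin with DMSO and 100% = forskolin alone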
# Gli-Sufu block: blocks Gli-Sufu signaling in a luciferase reporter | 340,000 compounds, 0.74% hits | Sufu-KO-LIGHT fibroblasts, Gli luciferase reporter luminescence | inhibition, % at 5 µM;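 active means inhibition above about 55%, limit read from the data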;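 further: 0% = DMSO-treated cells and 100% = wells with medium but no cells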
# H9c2 protect: myocardial damage modulation in H9c2 cells; 360,000 compounds, 0.63% hits; H9c2 cardiomyocytes, H2O2 injury protection, ATPLite, 2 h; AID 588492; protection from H2O2 cell death, % at 20 µM;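 active means compounds giving at least 50% protection of heart cells from peroxide-induced death in the single-dose screen, raw or plate-pattern-corrected value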;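 further: 0% = DMSO wells with peroxide and 100% = DMSO wells without peroxide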
# SMARCA2 act: activators of SMARCA2 function. 370,000 compounds, 1% hits. MG213 cells, MMTV-luciferase reporter, dexamethasone, overnight. activation, % at 9.1 µM; in the data active means activation above about 7.8%;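 further: 0% = vehicle wells and 100% = reference activator wells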
# * hit, by the source's call; nt = no result given.
SMILES,GAA850 FXN act,NR2F2 inh,GalR3 antag,Gli-Sufu block,H9c2 protect,SMARCA2 act
O=C(N/N=C/c1cc(Br)cc(Br)c1O)c1cccc(S(=O)(=O)N2CCOCC2)c1,2,-1,-7,-2,50*,-2
C=CC[C@@H]1NN2C(=O)[C@@H](CCc3ccccc3)[C@@H]3c4ccccc4C=NN3[C@@H]2c2ccccc21,nt,-6,nt,nt,nt,-2
C[C@H]1CCC/C=C/[C@@H]2C[C@H](O)C[C@H]2[C@H](O)[C@H](S(=O)c2ccc(O)cc2)CC(=O)O1 (stereo partly drawn),-10,51*,-4,28,6,-8
Cc1cccn2c(=O)c3cc(C(=O)N4c5ccccc5CC4C)n(C)c3nc12 (stereo not drawn),-1,-13,-4,12,28,-3
CCC1CCc2sc(C(=O)NCC3CCCO3)cc2C1 (stereo not drawn),3,-33,-4,-56,-6,7.9*
COc1ccc(OC)c(S(=O)(=O)N2CCC(C(=O)NCC3COCCO3)CC2)c1 (stereo not drawn),nt,-3,nt,nt,nt,-3
Oc1ccc(CN2CCCc3ccccc32)c2cccnc12,3,nt,nt,10,56*,nt
C[C@@H]1CCN(C2CC2)S(=O)(=O)c2ccc(N3CCC[C@H]3CO)cc2O1,nt,-14,nt,nt,nt,-1
COc1ccc(/C=C/C(Cc2cccc(C(C)=O)c2)c2ccc(C)cc2)cc1 (stereo not drawn),nt,-8,nt,nt,nt,-5
COc1ccccc1CNC(=O)NC1CCN(CC(=O)Nc2ccc3c(c2)OCCO3)CC1,nt,3,nt,nt,nt,8
O=C1N=c2ccccc2=C1c1sc(Nc2cccc(O)c2)nc1O,0,-14,-12,-14,54*,6
c1ccc(-c2n[nH]c(-c3ccccn3)n2)cc1,4,-23,0,-52,-3,6
CSc1nsc(SC)c1C(=O)N1CCN(S(=O)(=O)c2ccc(C)cc2)C1C(C)C (stereo not drawn),0,6,-6,10,83*,1
O=C(N/N=C/c1cc([N+](=O)[O-])ccc1O)C1CCCCC1,1,13,-3,-6,52*,-2
COc1cc(C2C(C#N)=C(N)Oc3cc(O)ccc32)cc(OC)c1OC (stereo not drawn),-4,16,-9,26,14,-4
CCOc1ccc(CC(=O)Nc2c(C(=O)Nc3ccccc3)oc3ccccc23)cc1OCC,2,6,-4,9,14,-1
Cc1cc(NC(=O)c2cnn3c(C(F)(F)F)cc(-c4ccccc4)nc23)no1,2,-12,-1,19,93*,1
Cc1cc(=O)[nH]c(NNC(=O)c2ccc(Cl)cc2)n1,1,0,-2,nt,2,-1
Cc1cc(C[n+]2cc(Cl)ccc2N)c2ncccc2c1,-1,-4,-5,48,-8,0
Cc1csc(N=Nc2ccc(N(C)C)cc2)[n+]1[O-],-6,19,0,nt,-11,1
O=C(CSc1n[nH]c(-c2ccccc2)n1)c1ccc(O)c(O)c1,2,-12,-8,0,80*,1
Cn1c(=O)cc(OCC(=O)N2CCN(c3ccccc3Cl)CC2)c2ccccc21,nt,-12,nt,nt,nt,-2
CC(=O)Nc1ccc(NC(=O)CN(c2ccc(C34CC5CC(CC(C5)C3)C4)cc2)S(C)(=O)=O)cc1,9.5*,4,2,-10,-8,0
CCC(C)Nc1ncnc2c1cnn2Cc1ccc(Cl)cc1 (stereo not drawn),-1,3,3,0,89*,-5
O=c1[nH]c(CSc2ccccn2)nc2c1oc1ccccc12,-1,-17,1,-32,-8,7.8*
SMILES,GAA850 FXN act,NR2F2 inh,GalR3 antag,Gli-Sufu block,H9c2 protect,SMARCA2 act
CC(C)Cn1c(=O)c(C(=O)NCc2ccccn2)c(O)c2ccccc21,0,19,0,0,56*,-1
O=C(NCCc1ccccc1)Nc1ccc2c(c1)OCO2,2,-23,-5,-90,-4,7.8*
COc1cc(-c2cc(C(=O)Nc3ccccc3N3CCOCC3)c3ccccc3n2)cc(OC)c1OC,0,-7,9,17,89*,-2
CC(C)CN1C(=O)[C@@]2(CC(=O)N(C)C2c2ccccc2)c2cc(-n3cc(-c4ccccc4)nn3)ccc21 (stereo partly drawn),nt,-5,nt,nt,nt,-5
O=C(NCc1ccncc1)c1ccc(Oc2ccccc2)cc1,-2,22,-11,5,-16,-4
O=C(O)COc1ccccc1/C=N/NC(=O)c1cc(-c2ccc(Cl)cc2)nc2ccccc12,2,-9,6,-9,0,1
OCCCNc1cc(-c2ccnc(Nc3cccc(Cl)c3)n2)ccn1,-14,60*,-10,75*,17,-7
CCOC(=O)[C@H]1[C@H]2COc3ccc(Br)cc3[C@@H]2N2C(=O)c3cc(OC)c(OC)cc3NC(=O)[C@@]12C,0,3,-5,18,50*,1
CCCOc1ccc(C(=O)NC(=S)NNC(=O)c2c(-c3ccccc3)noc2C)cc1,0,-20,6,-16,9,0
Cc1occc1C(=O)N/N=C/c1cccs1,7,-50,-11,-31,-3,6
Cc1[nH]n(-c2ccccc2)c(=O)c1/C=N/N1C(=O)c2ccc3c4c(ccc(c24)C1=O)CC3,1,-8,-1,-1,65*,-2
O=C(NCc1cccs1)c1nc2c(nnn2Cc2ccccc2Cl)c(=O)[nH]1,-14,65*,-8,-3,-4,-9
Cc1ccc(SCC(=O)Nc2nccs2)cc1,2,-23,-2,-3,5,7.8*
COc1ccc(CNC(=O)CCS(=O)(=O)c2ccc3c(c2)NC(=O)CS3)cc1,0,-7,3,1,8,-2
CN1C2=N[C@H](c3ccc(Br)cc3)CC(=O)N2/C(=C\c2ccccc2)[C@@H]1c1ccccc1,nt,0,nt,nt,nt,nt
CC(C)CSc1ncccc1-c1nc2ccccc2[nH]1,nt,-9,nt,nt,nt,1
CCCCCC[N+](C)(C)CCSSCC[N+](C)(C)CCCCCC,1,10,-2,6,5,0
Cc1ccc2ccc[n+](Cc3ccccc3)c2c1,0,10,-1,22,-5,-3
CN(C)/C=N/c1nc2nccc(-c3cccnc3)n2n1,0,-11,1,1,-1,3
CCC(C)[C@H](NC(=O)C1CC(=O)N(c2ccc(OC)cc2)C1)C(=O)NC1CCCC1 (stereo partly drawn),-1,3,5,-13,-1,8.0*
COC(=O)[C@H](CC(C)C)N(Cc1cn(Cc2ccc(C)cc2)nn1)S(=O)(=O)c1ccccc1Br,nt,-3,nt,nt,nt,-5
